Laboratory results published in PubChem BioAssay (NCI).
About 79,000 compounds went through this panel and 15% of them were active in at least one assay; those are over-represented in the sample as a whole. Active and inactive are the calls of the source. No stated cut-off is given here; in the data, active means growth inhibition above about 70%; inactive means the rest.

Experiments:
[1] = NCI Yeast Anticancer Drug Screen. Data for the wt2 strain (AID 169);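 further: 0% = growth of vehicle-treated yeast cultures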; conditions: S. cerevisiae wt2 strain growth inhibition, stronger effect = higher value
Outline: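 Treated yeast vs. vehicle-treated yeast: growth inhibition determined.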

[2] = NCI Yeast Anticancer Drug Screen. Data for the mlh1 strain (AID 171);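 further: 0% = growth of vehicle-treated control cultures of the same strain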; conditions: S. cerevisiae mlh1 strain growth inhibition, stronger effect = higher value
Outline: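 A yeast strain with a defined genetic lesion serves as the test organism. Cultures receive compound or vehicle, and growth is measured.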

[3] = NCI Yeast Anticancer Drug Screen. Data for the sgs1 strain (AID 173);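 further: 0% = growth of vehicle-only control cultures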; conditions: S. cerevisiae sgs1 mutant, stronger effect = higher value
Outline: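 A genetically defined yeast mutant is incubated with the test compound, and its growth is compared to that of the same strain given vehicle.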

[4] = NCI Yeast Anticancer Drug Screen. Data for the mlh1 rad18 strain (AID 175); conditions: S. cerevisiae mlh1 rad18 strain growth inhibition, stronger effect = higher value
Outline: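 Steps: expose repair-defective yeast to compound; measure growth; express inhibition against vehicle-treated controls.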

[5] = NCI Yeast Anticancer Drug Screen. Data for the rad18 strain (AID 177); conditions: S. cerevisiae rad18 mutant growth inhibition, stronger effect = higher value
Outline: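 Measured value is growth inhibition of a yeast strain bearing a DNA repair alteration, referenced to vehicle-treated cells.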

[6] = NCI Yeast Anticancer Drug Screen. Data for the rad52 strain (AID 147);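 further: 0% = growth of vehicle-treated control cultures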; conditions: S. cerevisiae rad52 mutant growth inhibition, stronger effect = higher value
Outline: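 Here a repair-compromised yeast strain receives each compound; its growth is then quantified and normalised to vehicle-only controls.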

[7] = NCI Yeast Anticancer Drug Screen. Data for the wt1 strain (AID 149);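 further: 0% = growth of vehicle-treated wt1 cultures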; conditions: S. cerevisiae wt1 strain (SPY 50644) growth inhibition, stronger effect = higher value
Outline: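 Compounds are added to wt1 yeast cultures. Growth is then measured. Inhibition is expressed relative to vehicle-treated controls.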

[8] = NCI Yeast Anticancer Drug Screen. Data for the rad50EPP+ strain (AID 151);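 further: 0% = growth of vehicle-treated control cultures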; conditions: S. cerevisiae rad50 mutant strain, stronger effect = higher value
Outline: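 Read-out is yeast growth inhibition relative to vehicle; cells used were the rad50EPP+ strain.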

[9] = NCI Yeast Anticancer Drug Screen. Data for the mgt1 strain (AID 153); conditions: S. cerevisiae mgt1 mutant growth inhibition, stronger effect = higher value
Outline: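 Measured: inhibition of mgt1 yeast growth by compound, normalized to vehicle-treated cultures.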

[10] = NCI Yeast Anticancer Drug Screen. Data for the rad50 strain (AID 155);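 further: 0% = growth of vehicle-only cultures of the same strain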; conditions: S. cerevisiae rad50 strain growth inhibition, stronger effect = higher value
Outline: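 Inhibition values express reduced yeast growth in compound-treated cultures relative to vehicle-treated controls.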

[11] = NCI Yeast Anticancer Drug Screen. Data for the mec2-1 strain (AID 157); conditions: S. cerevisiae mec2-1 strain, stronger effect = higher value
Outline: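 Using mec2-1 yeast: add compound, measure growth, express inhibition versus vehicle-treated cultures.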

[12] = NCI Yeast Anticancer Drug Screen. Data for the rad14 strain (AID 159);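 further: 0% = growth of vehicle-treated control cultures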; conditions: S. cerevisiae rad14 strain growth inhibition, stronger effect = higher value
Outline: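 A mutant yeast strain defective in DNA damage repair is treated with compound; inhibition of its growth is scored against untreated, vehicle-exposed cultures.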

[13] = NCI Yeast Anticancer Drug Screen. Data for the sgs1 mgt1 strain (AID 161);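 further: 0% = growth of cultures given vehicle only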; conditions: S. cerevisiae sgs1 mgt1 strain, stronger effect = higher value
Outline: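 This yeast growth screen uses a strain with defined DNA-repair lesions; compound-treated growth is compared with vehicle-treated growth.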

[14] = NCI Yeast Anticancer Drug Screen. Data for the CLN2oe strain (AID 163);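 further: 0% = growth of vehicle-only control cultures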; conditions: S. cerevisiae CLN2oe strain, stronger effect = higher value
Outline: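 Whole-cell yeast growth assay. A strain engineered for altered cell-cycle control received compound, and inhibition relative to vehicle-treated cultures was recorded.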

[15] = NCI Yeast Anticancer Drug Screen. Data for the cln2 rad14 strain (AID 165);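 further: 0% = growth equal to vehicle treated cultures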; conditions: S. cerevisiae cln2 rad14 strain, stronger effect = higher value
Outline: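 Yeast strain cln2 rad14, bearing defects in cell cycle control and DNA repair, serves as the test system; values reflect growth inhibition compared with vehicle.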

[16] = NCI Yeast Anticancer Drug Screen. Data for the bub3 strain (AID 167); conditions: S. cerevisiae bub3 mutant strain, stronger effect = higher value
Outline: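 Steps: expose the mutant yeast strain to compound; grow alongside vehicle-treated cultures; measure growth; express inhibition against the vehicle cultures.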

[17] = at 5.0 µM (retest, dose inferred, filed as 0.5)
[18] = at 50.0 µM (retest, dose inferred, filed as 5.0)

Measured: growth inhibition

CC(/C=C/c1ccc([N+](=O)[O-])o1)=N/N1CC(CN2CCOCC2)OC1=O (centres undefined)
inactive: [1]; at 1.2 µM -3% | [1]; at 3.7 µM 11% | [1]; at 11.0 µM 49% | [2]; at 1.2 µM -14% | [2]; at 3.7 µM -6% | [2]; at 11.0 µM -2% | [2]; at 33.0 µM 42% | [3]; at 1.2 µM -8% | [3]; at 3.7 µM 3% | [3]; at 11.0 µM 69% | [4]; [17] 63% | [5]; at 1.2 µM 24%
active: [1]; at 33.0 µM 79% | [1]; at 100.0 µM 98% | [2]; at 100.0 µM 91% | [3]; at 33.0 µM 93% | [3]; at 100.0 µM 97% | [4]; [18] 95% | [4]; at 50.0 µM 93.5% | [5]; at 3.7 µM 89% | [5]; at 11.0 µM 97% | [5]; at 33.0 µM 97% | [5]; at 100.0 µM 98%

O=[N+]([O-])c1cccc2nc3ccccc3c(NCCCN3CCCCC3)c12
active: [6]; at 1.2 µM 89% | [6]; at 3.7 µM 95% | [6]; at 11.0 µM 96% | [6]; at 33.0 µM 97% | [6]; at 100.0 µM 98% | [7]; at 11.0 µM 80% | [7]; at 33.0 µM 96% | [7]; at 100.0 µM 97% | [8]; at 1.2 µM 83% | [8]; at 3.7 µM 96% | [8]; at 11.0 µM 98% | [8]; at 33.0 µM 98% | [8]; at 100.0 µM 99% | [9]; at 11.0 µM 94% | [9]; at 33.0 µM 98% | [9]; at 100.0 µM 99% | [10]; at 1.2 µM 71% | [10]; at 3.7 µM 89% | [10]; [17] 89% | [10]; at 11.0 µM 94% | [10]; at 33.0 µM 96% | [10]; [18] 98% | [10]; at 50.0 µM 96.7% | [10]; at 100.0 µM 97% | [11]; at 1.2 µM 73% | [11]; at 3.7 µM 94% | [11]; [17] 97% | [11]; at 11.0 µM 97% | [11]; at 33.0 µM 97% | [11]; [18] 99% | [11]; at 50.0 µM 98.2% | [11]; at 100.0 µM 98% | [12]; at 1.2 µM 98% | [12]; at 3.7 µM 98% | [12]; at 11.0 µM 98% | [12]; at 33.0 µM 99% | [12]; at 100.0 µM 98% | [13]; [17] 92% | [13]; [18] 98% | [13]; at 50.0 µM 97% | [14]; at 11.0 µM 89% | [14]; at 33.0 µM 95% | [14]; at 100.0 µM 98% | [15]; [17] 99% | [15]; [18] 99% | [15]; at 50.0 µM 97.5% | [16]; at 11.0 µM 90% | [16]; at 33.0 µM 97% | [16]; [18] 98% | [16]; at 50.0 µM 96.8% | [16]; at 100.0 µM 98% | [1]; at 11.0 µM 89% | [1]; at 33.0 µM 97% | [1]; at 100.0 µM 98% | [2]; at 11.0 µM 92% | [2]; at 33.0 µM 97% | [2]; at 100.0 µM 99% | [3]; at 1.2 µM 87% | [3]; at 3.7 µM 93% | [3]; at 11.0 µM 95% | [3]; at 33.0 µM 98% | [3]; at 100.0 µM 98% | [4]; [17] 97% | [4]; [18] 99% | [4]; at 50.0 µM 98% | [5]; at 1.2 µM 96% | [5]; at 3.7 µM 95% | [5]; at 11.0 µM 97% | [5]; at 33.0 µM 98% | [5]; at 100.0 µM 99%
inactive: [7]; at 1.2 µM 3% | [7]; at 3.7 µM 13% | [9]; at 1.2 µM 12% | [9]; at 3.7 µM 45% | [14]; at 1.2 µM -3% | [14]; at 3.7 µM 45% | [16]; at 1.2 µM -14% | [16]; at 3.7 µM 21% | [16]; [17] 22% | [1]; at 1.2 µM 1% | [1]; at 3.7 µM 39% | [2]; at 1.2 µM 10% | [2]; at 3.7 µM 50%

O=C(/N=N/C(=O)Oc1ccccc1)Oc1ccccc1
inactive: [6]; at 1.2 µM -49% | [6]; at 3.7 µM -54% | [6]; at 11.0 µM -52% | [6]; at 33.0 µM -38% | [6]; at 100.0 µM 24% | [7]; at 1.2 µM -57% | [7]; at 3.7 µM -51% | [7]; at 11.0 µM -46% | [7]; at 33.0 µM -32% | [7]; at 100.0 µM 37% | [8]; at 1.2 µM -87% | [8]; at 3.7 µM -110% | [8]; at 11.0 µM -106% | [8]; at 33.0 µM -46% | [8]; at 100.0 µM -82% | [9]; at 1.2 µM -61% | [9]; at 3.7 µM -61% | [9]; at 11.0 µM -63% | [9]; at 33.0 µM -29% | [9]; at 100.0 µM 57% | [10]; at 1.2 µM -81% | [10]; at 3.7 µM -66% | [10]; [17] 30% | [10]; at 11.0 µM -107% | [10]; at 33.0 µM -40% | [10]; at 50.0 µM 56.4% | [10]; at 100.0 µM 45% | [11]; at 1.2 µM -97% | [11]; at 3.7 µM -47% | [11]; [17] 53% | [11]; at 11.0 µM -87% | [11]; at 33.0 µM -52% | [11]; at 50.0 µM 8.5% | [11]; at 100.0 µM -16% | [12]; at 1.2 µM -26% | [12]; at 3.7 µM -26% | [12]; at 11.0 µM -10% | [12]; at 33.0 µM -15% | [12]; at 100.0 µM 5% | [13]; [17] -29% | [13]; [18] 39% | [13]; at 50.0 µM 48.6% | [14]; at 1.2 µM 9% | [14]; at 3.7 µM 22% | [14]; at 11.0 µM 16% | [14]; at 33.0 µM 40% | [14]; at 100.0 µM 40% | [15]; [17] 5% | [15]; [18] 59% | [15]; at 50.0 µM 43.6% | [16]; at 1.2 µM -25% | [16]; at 3.7 µM -29% | [16]; [17] 50% | [16]; at 11.0 µM -17% | [16]; at 33.0 µM 2% | [16]; [18] 69% | [16]; at 50.0 µM 55% | [16]; at 100.0 µM 65% | [1]; at 1.2 µM -46% | [1]; at 3.7 µM -48% | [1]; at 11.0 µM -54% | [1]; at 33.0 µM -39% | [1]; at 100.0 µM 48% | [2]; at 1.2 µM -70% | [2]; at 3.7 µM -85% | [2]; at 11.0 µM -78% | [2]; at 33.0 µM -44% | [2]; at 100.0 µM 3% | [3]; at 1.2 µM -78% | [3]; at 3.7 µM -80% | [3]; at 11.0 µM -35% | [3]; at 33.0 µM -27% | [3]; at 100.0 µM 59% | [4]; [17] 44% | [4]; at 50.0 µM 49% | [5]; at 1.2 µM -44% | [5]; at 3.7 µM -72% | [5]; at 11.0 µM -72% | [5]; at 33.0 µM -58% | [5]; at 100.0 µM 45%
active: [10]; [18] 96% | [11]; [18] 97% | [4]; [18] 98%
